Compound activity as filed in PubChem BioAssay.
AmpC inh det: Promiscuous and Specific Inhibitors of AmpC Beta-Lactamase (assay with detergent); hit rate 0.09% among 71,000; Potency, µM (top dose mostly 28.7 µM), inactives show at the highest dose activity change, negative = inhibition; purified AmpC, nitrocefin hydrolysis with detergent; AID 584, 2007; P00811; active = well fitted curve in the direction sought with a large enough effect; inconclusive = small, poorly fitted or top-dose-only effect; note: % is set by controls: 0 for no effect and ±100 for the full control effect
Target sequence (P00811 whole entry, looked up): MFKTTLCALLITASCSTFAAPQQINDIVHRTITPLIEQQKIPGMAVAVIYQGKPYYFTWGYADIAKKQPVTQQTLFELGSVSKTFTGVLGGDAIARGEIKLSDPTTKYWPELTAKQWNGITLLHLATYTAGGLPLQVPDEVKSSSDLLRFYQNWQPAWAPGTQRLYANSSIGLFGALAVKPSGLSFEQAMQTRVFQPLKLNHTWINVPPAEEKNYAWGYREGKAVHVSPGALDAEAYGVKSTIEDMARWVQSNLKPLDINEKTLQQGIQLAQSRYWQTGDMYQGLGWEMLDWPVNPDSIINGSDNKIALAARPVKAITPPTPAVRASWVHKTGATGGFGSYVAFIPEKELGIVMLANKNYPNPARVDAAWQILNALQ
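E. coli AmpC (5.3 nM) in 20 mM phosphate pH 7.0 with 0.01% Triton X-100, preincubated 15 min RT with compound; nitrocefin (2 uL of 800 uM stock) hydrolysis followed by 480 nm absorbance every 20 s over 4 min.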
AmpC nodet inh: Promiscuous and Specific Inhibitors of AmpC Beta-Lactamase (assay without detergent); Potency, µM (doses to about 28.7 µM), for inactives: at the highest dose activity change, negative = inhibition; AID 585, 2007; hit rate 1.8% among 71,000; AmpC nitrocefin hydrolysis, absorbance 480 nm, no detergent; P00811; note: % of control where 0% means no effect
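AmpC, 20 mM phosphate pH 7.0; 15 min cpd preinc, RT; start with nitrocefin (800 uM stock); A480 kinetic read, 20 s intervals, 4 min. No-enzyme wells = negative control.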
Anthrax LT inh: qHTS Assay for Anthrax Lethal Toxin Internalization | hit rate 0.67% among 70,000 | AID 912, 2007 | Potency, µM (highest dose often 40 µM), for inactives: at the highest dose activity change, negative = inhibition, usual class: inhibitors | Cells, anthrax lethal toxin internalization, FRET ratio (460/530); note: % is set by controls: 0 for no effect and ±100 for the full control effect; nearly all actives have a fitted effect of over 50% in size
SmPrx2 inh: Schistosoma Mansoni Peroxiredoxins (Prx2). S. mansoni Prx2 activity coupled to TGR/GSH (TGR is thioredoxin glutathione reductase), NADPH fluorescence loss, qHTS. Potency, µM. hit rate 0.07% among 65,000. AID 448, 2006
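Coupled assay in which S. mansoni TGR passes NADPH reducing equivalents via glutathione to Prx2, which reduces H2O2. Compounds were preincubated 15 min at room temperature with 25 nM TGR/50 nM Prx2 mix. Kinetic NADPH fluorescence loss (ex 365/em 450 nm) was monitored.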
An asterisk follows results filed as active; ? = inconclusive; · = no result given; [ ] = another dose, or the depositor's remark. Most compounds without a hit are left out; they make up all but 2.4% or so of the library. Unless noted, calls come from the whole dose curve. Potency is the fitted concentration of half-maximal effect.

SMILES | AmpC inh det | AmpC nodet inh | Anthrax LT inh | SmPrx2 inh
COc1ccccc1C(c1nnnn1CCc1ccccc1)N1CCN(c2ccccc2)CC1 (configuration not stated) | -1% | 27% | 7.9µM* | >57
C=CCOC(=O)C1=C(C)Nc2nnnn2C1c1cc(OC)ccc1OC (configuration not stated) | -5% | 14% | 7% | >57
CCCn1cnc2c(SCC(=O)O)nc(N)nc21 | -2%[5.75 µM] | 10%[5.75 µM] | -3%[8 µM] | >57
FC(F)(F)c1cc(CO[C@@H]2CCCN[C@H]2c2ccccc2)cc(C(F)(F)F)c1 | -1% | 31% | 13% | >57
Cn1c(=O)c2[nH]c(CS(=O)(=O)Cc3nc4c([nH]3)c(=O)n(C)c(=O)n4C)nc2n(C)c1=O | -1%[5.75 µM] | 4%[5.75 µM] | 2%[8 µM] | >57
NS(=O)(=O)c1ccc(CCNC(=O)C2CCCN(S(=O)(=O)c3cccnc3)C2)cc1 (configuration not stated) | 13% | 4µM*[single pt active] | -10% | >57
COc1cc(NC(=O)C2CCC(CNc3c(N4CCCCC4)c(=O)c3=O)CC2)cc(OC)c1 (configuration not stated) | 13% | 4µM*[single pt active] | ? | >57
Cc1noc(C)c1-c1ccc2ncnc(N(C)Cc3ccco3)c2c1 | 10% | 53% | 2% | >11
O=C(Cn1cc2c(n1)CCCC2)Nc1ccccc1Br | 11% | 4µM*[single pt active] | -19% | >57
CC(C)N(Cc1nc2ccccc2[nH]1)C(C)C | 9% | 4µM*[single pt active] | -10% | >57
O=C(CSc1nc(-c2ccccc2)cs1)Nc1nccs1 | -3% | 10µM* | 2% | >57
CCOc1ccc(Cn2nnc(C(=O)Nc3cc(OC)cc(OC)c3)c2N)cc1 | 11% | 3.2µM* | 19% | >57
O=[N+]([O-])c1cc(C(F)(F)F)cc([N+](=O)[O-])c1Cl | 13% | -3% | 0% | ·
COc1ccccc1N1CCN(CCCNC(=O)Nc2ccccc2)CC1 | -3% | 18% | · | >57
CCOC(=O)N1CCN(C(=O)CS(=O)Cc2nc(-c3ccc(C)cc3)oc2C)CC1 (configuration not stated) | 12% | 109% | -16% | >57
CCCN(CCC)CCCNC(=O)c1cc2c(=O)n(C)c3ccccc3c2n1C | 17% | 18% | 3.2µM* | >57
CCN(CC)CCNC(=O)c1cc2c(-c3ccc(Cl)cc3)nn(C)c2s1 | 5% | 4µM*[single pt active] | 10µM* | >57
Oc1c(Cl)cc(C(c2cc(Cl)c(O)c(Cl)c2)C(c2cc(Cl)c(O)c(Cl)c2)c2cc(Cl)c(O)c(Cl)c2)cc1Cl | -3%[5.75 µM] | -26%[5.75 µM] | -8%[8 µM] | >57
CCOc1ccc(-n2c(Cc3cc(=O)[nH]c(=O)[nH]3)nnc2SCc2cccnc2)cc1 | 12% | 4µM*[single pt active] | -8% | >57
COc1ccccc1OCCCCNC(C)(C)C | 7% | -8% | -16% | >57
COc1ccccc1OCc1nnc(SCC(=O)c2cc(Cl)ccc2OC)o1 | 0% | 35% | 13µM* | >57
CCCCCc1cc(O)cc(O)c1 | 10% | -8% | ? | ·
CCC(C)NC(=O)CC1Oc2ccc(C)cc2NC1=O (configuration not stated) | 13% | 4µM*[single pt active] | -3% | >57
NCCC1([N+](=O)[O-])CCNCC1 | 0%[5.75 µM] | -5%[5.75 µM] | ? | >57
COc1ccc(C(=O)NCC(=O)NC2=NCCS2)cc1 | 13% | 4µM*[single pt active] | 3% | >57
SMILES | AmpC inh det | AmpC nodet inh | Anthrax LT inh | SmPrx2 inh
CCOC(=O)CSCc1nc(-c2ccc(Cl)cc2)oc1C | 25% | 4µM*[single pt active] | ? | >57
c1ccc2c(c1)c1ccccc1n2Cn1c2ccccc2c2ccccc21 | -3%[5.75 µM] | -17%[5.75 µM] | -2%[8 µM] | >57
COc1ccc(N2CSC3=C(C#N)C(c4cccs4)CC(=O)N3C2)cc1 (configuration not stated) | -6% | -22% | ? | >57
CC(=O)OC[C@@H]1O[C@@H](O/N=C2/C[C@@H](O)[C@@H](O)[C@@H]3[C@@H]4C(=O)N(C(C)(C)C)C(=O)[C@H]4CC[C@H]23)[C@H](OC(C)=O)[C@H](OC(C)=O)[C@@H]1OC(C)=O | · | · | 5%[1.6 µM] | ·
CCCC[N+]1(C)[C@@H]2CC(OC(=O)[C@@H](CO)c3ccccc3)C[C@H]1[C@H]1O[C@H]12 (some centres not stated) | -1% | -1% | 1% | >57
CN(CC(=O)Nc1ccc(Cl)cc1)S(=O)(=O)c1cccc2cccnc12 | 9% | -13% | 7.9µM* | >57
O=C(CSc1nnc(Cc2cc(=O)[nH]c(=O)[nH]2)n1-c1ccc(Cl)cc1)NC1CCCC1 | 9% | 4µM*[single pt active] | 4% | >57
Cn1c(=O)oc2cc(S(=O)(=O)NC(Cc3ccccc3)C(=O)N3CCCCC3)ccc21 (configuration not stated) | 11% | 4µM*[single pt active] | 9% | >57
Cc1cc(NC(=O)Nc2ccc(N(C)C)cc2)c2cc(F)cc(F)c2n1 | -2% | 0% | ? | >57
CCc1ccc(Cn2nnc(C(=O)Nc3cccc(C)c3)c2N)cc1 | 10% | 4µM*[single pt active] | -9% | >57
OC[P+](CO)(CO)CO | 10% | -8% | -25% | ·
CN1CCC[C@@H]1c1cccnc1 | -3% | -2% | 4% | >57
COc1ccc(-c2nnc(NC(=O)c3ccc(S(=O)(=O)N4CCCc5ccccc54)cc3)o2)cc1 | 9% | 13µM* | -13% | >57
Cc1ccccc1S(=O)(=O)Cc1ccc(C(=O)N2CC(C)CC(C)C2)o1 (configuration not stated) | 10% | 4µM*[single pt active] | 3% | >57
NC(N)=NC(N)=Nc1c(F)c(F)c(F)c(F)c1F | -2%[5.75 µM] | -1%[5.75 µM] | -15%[8 µM] | >57
CCCCOC(OCCCC)[C@H](O)CSc1ccc2ccccc2c1 | · | · | 0%[8 µM] | ·
COc1cccc(C2CC(c3c(Cl)cccc3Cl)n3nc(N)nc3N2)c1 (configuration not stated) | 13% | 4µM*[single pt active] | 3% | >57
O=C(c1cnn2ccccc12)N1CCCc2ccccc21 | 9% | 4µM*[single pt active] | 11% | >57
Nc1c(S(=O)(=O)O)cc(Nc2cccc(S(N)(=O)=O)c2)c2c1C(=O)c1ccccc1C2=O | -11%[5.75 µM] | -6%[5.75 µM] | ? | >57
CCn1c(SCC(=O)Nc2oc(-c3ccccc3)c(-c3ccccc3)c2C#N)nnc1-c1ccco1 | -3% | ? | ? | >57
NC1=C(O)C(=O)[C@H](c2c[nH]c3ccc(OCc4ccccc4)cc23)O1 | -4%[5.75 µM] | -17%[5.75 µM] | ? | >57
CCC(C)NC(=O)C1c2ccccc2C(=O)N1Cc1ccccc1OC (configuration not stated) | -3% | 4% | 9% | >57
CC1CCCCN1c1nnc(N)s1 (configuration not stated) | 17% | -5% | 5% | >57
O=C(c1csnn1)N1CCC[C@@]2(CCN(Cc3ccccc3)C2)C1 | -3% | 34% | ? | >57
CCOC(=O)c1sc(NC(=O)CSc2nnc(-c3ccco3)n2CC)c(C(=O)OCC)c1C | 11% | 86% | 10µM* | >57
Clc1nc2ccccc2nc1Cl | 5% | -13% | · | ·
